D2 PAM-1: positive allosteric modulators of human D2 dopamine receptor. P14416. DiscoveRx D2 beta-arrestin cells, luminescence, 90 min; 100% = 57 uM dopamine signal. potentiation, % (test concentration not listed). hit rate 0.23% among 360,000. AID 624464; in the data active = potentiation above about 50%
Target sequence (P14416 whole entry, looked up): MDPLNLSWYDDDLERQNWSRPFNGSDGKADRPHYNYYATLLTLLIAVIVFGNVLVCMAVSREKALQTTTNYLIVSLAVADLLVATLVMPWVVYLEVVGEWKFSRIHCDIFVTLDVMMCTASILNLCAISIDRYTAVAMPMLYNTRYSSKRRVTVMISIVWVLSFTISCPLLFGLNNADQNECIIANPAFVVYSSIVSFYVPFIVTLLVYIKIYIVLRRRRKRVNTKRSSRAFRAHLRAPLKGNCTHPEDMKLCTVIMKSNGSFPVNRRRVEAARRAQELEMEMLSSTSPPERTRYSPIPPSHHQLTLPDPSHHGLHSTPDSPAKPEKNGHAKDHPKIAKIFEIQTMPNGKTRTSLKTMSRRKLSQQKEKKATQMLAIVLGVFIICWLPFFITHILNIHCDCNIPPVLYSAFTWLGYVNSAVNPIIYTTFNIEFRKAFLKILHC
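PathHunter beta-arrestin assay in DiscoveRx D2 cells. Compounds were added with an EC20 of dopamine (50 nM final) for 90 min at 37 deg C. Luminescence was read 1 h after detection reagent, with 57 uM dopamine as the EC100 control.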
D2 antag: D2 dopamine receptor (human) antagonism; P14416; HEK293 TREx D2 cells, calcium flux, dopamine EC80; inhibition, % at 10 µM; hit rate 2% among 340,000; AID 485344; in the data active = inhibition above about 30%; inactive = below that, where a call was filed; note: 0% is about no effect
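Overnight-induced (tetracycline, 30 C) HEK293 T-REx cells carrying force-coupled D2 receive a no-wash calcium dye, then compound, then EC80 dopamine at 180 s; signals are read kinetically throughout.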
D2 ag-1: agonists of human D2 dopamine receptor (beta-arrestin) | DiscoveRx PathHunter D2 beta-arrestin, luminescence, 90 min; 100% = 57 uM dopamine signal | activation, % (concentration not given with the values) | hit rate 0.084% among 360,000; in the data active = activation above about 40%
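DiscoveRx PathHunter D2 beta-arrestin cells (2,100/well) attached overnight, then compound-stimulated 90 min at 37 C in HBSS/10 mM HEPES/0.1% Tween-20 buffer; beta-galactosidase complementation read by luminescence after 1 h at ambient temperature. Dopamine 57 uM final (EC100) as control.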
D2 PAM-2: positively modulates the human D2 dopamine receptor allosterically. P14416. HEK293 T-REx D2, calcium flux, EC20 dopamine potentiation. potentiation, % at 10 µM. hit rate 0.34% among 340,000. AID 485347;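 active = potentiation over 3 SD above the plate norm, cut at about 30% in these data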; note: 0% is about no effect
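Calcium flux readout, no-wash dye, 1 read/s. Inducible HEK293 Trex D2 line, overnight 30 C. Compound alone 180 s (agonist flags), then EC20 dopamine, another 180 s to score potentiation.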
D2 ag-2: D2 dopamine receptor (human) agonism. activation, % at 2 µM. AID 485358. P14416. HEK293 T-REx D2 cells, calcium flux agonist mode. hit rate 0.53% among 340,000;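 active = activation over 3 SD above normal in the single-dose calcium agonist read, cut at about 30% in these data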; note: 0% is about no effect
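Calcium-flux readout, 1 cycle/sec over 180 s following compound pin transfer, in inducible HEK293 Trex D2 cells (force-coupled); dopamine controls included. Positive calcium responses during this window marked compounds as potential agonists.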
D3 arrestin ag: activates human D3 dopamine receptor beta-arrestin recruitment; shares compounds with D2 ag-2; DiscoveRx D3 beta-arrestin cells, luminescence, 90 min; Potency, µM (top dose mostly 76.9 µM), without a hit: top-dose activation, usual class: activators; hit rate 4% among 2,300; AID 720506;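 note: potency is the fitted concentration of half-maximal effect; 100% = dopamine control response; nearly all actives have a fitted effect of over 70% in size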
D2 ag-3: activates human D2 dopamine receptor in D3 counterscreen | Potency, µM (top dose mostly 76.9 µM), for inactives: top-dose activation, actives largely listed as activators | DiscoveRx PathHunter D2 beta-arrestin, luminescence, 90 min; response scale: percent relative to full dopamine signal | shares compounds with D2 ag-2 | AID 720507 | hit rate 5.9% among 2,300; note: potency is the fitted concentration of half-maximal effect; % of control where 0% means no effect; nearly all actives have a fitted effect of over 70% in size
Numbers without * were called inactive; . = no result shown. Hits are enriched below; roughly 2.4% of the tested compounds scored in any of these assays. Unless noted, calls come from the whole dose curve; as a rule, active = well fitted activation curve with a large enough effect; inconclusive = small, poorly fitted or top-dose-only effect; inactive = flat fitted curve, though single readings scatter.

SMILES	D2 PAM-1	D2 antag	D2 ag-1	D2 PAM-2	D2 ag-2	D3 arrestin ag	D2 ag-3
CC(=O)OC1(c2ccccc2)CCN(C2CCCCC2)CC1C (stereo not drawn)	-3	53*	8	-20	67*	12%	18%
O=C1NC(=S)N(c2ccc(Cl)cc2)C(=O)/C1=C/N1CCN(C(=O)c2ccco2)CC1	-13	5	1	-9	26	-6%	3%
Cc1ccc(-n2c(/C=C/c3ccccc3)nc3ccccc3c2=O)cc1C	.	.	.	-13	1	.	.
COc1ccc(-n2c(/C=C/c3cccc(F)c3)nc3ccccc3c2=O)cc1Cl	.	.	.	7	0	.	.
COC(=O)C1=C(c2ccc(Cl)c(C(F)(F)F)c2)C[C@@H]2CC[C@H]1N2C(=O)NC1CCCCC1	-10	-5	3	2	0	.	.
NC1CCc2cc(O)c(O)cc2C1 (stereo not drawn)	103*	101*	100*	-28	91*	0.022µM*	0.014µM*
COc1cc(C(c2c(O)c3ccccc3oc2=O)c2c(C)n(C)n(-c3ccccc3)c2=O)ccc1OCC(=O)O (stereo not drawn)	.	.	.	-1	0	.	.
Cc1ccc(Cn2cccc(C(=O)Nc3cc(C)on3)c2=O)cc1	.	.	.	19	21	.	.
CN1CCN(c2oc(-c3ccc(COc4ccccc4)o3)nc2C#N)CC1	.	.	.	10	0	.	.
CN1C(=O)/C(=C\c2ccc(N3CCCCC3)o2)C(=O)NC1=S	-6	5	-5	5	33*	-34%	-6%
CC(C)c1ccc(OCC(=O)N2CCN(CCc3ccccn3)CC2)cc1	.	.	.	.	0	.	.
Oc1cc2c(cc1CN1CCN(c3ccccc3F)CC1)OCO2	-10	76*	14	-29	66*	-3%	27%
CC(=O)O[C@H]1[C@H]2O[C@]23[C@@H]2CC[C@]4(O)C[C@@H](O)CC[C@]4(C)C2CC[C@]3(C)[C@H]1c1ccc(=O)oc1 (stereo partly drawn)	5	-7	0	-6	1	-4%	-4%
